A short description of experiment [1]: E. coli DRC41 culture turbidity changes, primary screen, E. coli filamentation inducer project, strain DRC41, OD650, 48 h (AID 1152).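 Also: E. coli MC1000 strain DRC41 lacking acrAB efflux pump and sulA.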 The note with it: E. coli DRC41 (acrAB sulA), higher = more signal, called active from +8 up or from −8 down.
A short description of experiment [2]: small-molecule binders of probe aLefty1, primary screen, biochemical, small-molecule microarray, 635/667 nm fluorescence (AID 1153).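 Also: score merges spot fluorescence with signal-to-noise ratio from the scanned slide images.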 The note with it: higher = more signal.
Experiment [3] can be described thus: PSAC antagonists in infected red cells, primary screen, cell-based, P. falciparum Indochina, OD700, 1 h (AID 1154). The note with it: P. falciparum Indochina infected RBC osmotic lysis, higher = more signal, called active from +8 up or from −8 down.
Experiment [4] is described as follows: PSAC antagonists in infected red cells, primary screen, cell-based, P. falciparum Indochina, OD700, 2 h (AID 1155).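 Also: lysis reports solute entry through the parasite surface anion channel PSAC; channel blockers reduce lysis of infected cells.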 As to conditions: P. falciparum Indochina infected erythrocytes, osmotic lysis OD700; higher = more signal, called active from +8 up or from −8 down.
A short description of experiment [5]: osmotic lysis modulators in infected erythrocytes, primary screen, PSAC antagonist project, cell-based, P. falciparum Indochina, OD700, 3 h (AID 1156). As to conditions: higher = more signal, called active from +8 up or from −8 down.
A short description of experiment [6]: PSAC antagonists in infected red cells, primary screen, cell-based, P. falciparum Indochina, OD700, 18 h (AID 1157). The note with it: P. falciparum Indochina infected erythrocytes, osmotic lysis OD700, 18 h; higher = more signal, called active from +8 up or from −8 down.
Experiment [7] is described as follows: modulators of S6 phosphorylation in cells, primary screen, cell-based, A549, cytoblot, luminescence, serum-stimulated (AID 1158).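 Also: serum-stimulated A549 lung adenocarcinoma cells; signal is phosphorylated S6 detected by cytoblot immunostaining with HRP secondary.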 As to conditions: A549 phospho-S6 cytoblot, 5 h, higher = more signal.
The target in experiment [8] is NADPH oxidase 2 (Homo sapiens) (UniProt P04839). As to the kind of experiment: NOX2-dependent H2O2 signal modulators, primary screen, NOX inhibitor project, cell-based, HEK293-NOX2, PMA-stimulated, Amplex Red fluorescence (AID 1159). Also: test concentration not given here. As to conditions: 45 min, higher = more signal, called active from +8 up or from −8 down.
Chain of NADPH oxidase 2 (Homo sapiens) (P04839 whole entry, looked up): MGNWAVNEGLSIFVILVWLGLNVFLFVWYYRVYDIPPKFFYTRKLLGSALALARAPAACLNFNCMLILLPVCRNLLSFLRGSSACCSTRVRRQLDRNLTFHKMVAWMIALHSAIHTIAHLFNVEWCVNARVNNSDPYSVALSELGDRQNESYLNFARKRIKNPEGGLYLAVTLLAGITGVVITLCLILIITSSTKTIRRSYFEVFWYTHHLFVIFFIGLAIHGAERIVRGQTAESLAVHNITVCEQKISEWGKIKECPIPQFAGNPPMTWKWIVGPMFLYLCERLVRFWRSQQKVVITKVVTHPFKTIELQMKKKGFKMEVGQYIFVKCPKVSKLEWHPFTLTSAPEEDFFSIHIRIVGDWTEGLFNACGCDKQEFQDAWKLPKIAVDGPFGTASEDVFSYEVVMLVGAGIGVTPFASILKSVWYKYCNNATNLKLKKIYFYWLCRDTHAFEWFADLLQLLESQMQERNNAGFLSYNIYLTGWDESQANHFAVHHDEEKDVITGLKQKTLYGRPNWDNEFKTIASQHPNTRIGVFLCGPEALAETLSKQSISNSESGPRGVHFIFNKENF
Experiment [9] deals with NADPH oxidase 4 (Homo sapiens) (UniProt Q9NPH5). As to the kind of experiment: NOX4-dependent H2O2 signal modulators, primary screen, NOX inhibitor project, cell-based, HEK293-NOX4, tetracycline-induced, Amplex Red fluorescence (AID 1160). The note with it: 45 min, higher = more signal, called active from +8 up or from −8 down.
Chain of NADPH oxidase 4 (Homo sapiens) (Q9NPH5 whole entry, looked up): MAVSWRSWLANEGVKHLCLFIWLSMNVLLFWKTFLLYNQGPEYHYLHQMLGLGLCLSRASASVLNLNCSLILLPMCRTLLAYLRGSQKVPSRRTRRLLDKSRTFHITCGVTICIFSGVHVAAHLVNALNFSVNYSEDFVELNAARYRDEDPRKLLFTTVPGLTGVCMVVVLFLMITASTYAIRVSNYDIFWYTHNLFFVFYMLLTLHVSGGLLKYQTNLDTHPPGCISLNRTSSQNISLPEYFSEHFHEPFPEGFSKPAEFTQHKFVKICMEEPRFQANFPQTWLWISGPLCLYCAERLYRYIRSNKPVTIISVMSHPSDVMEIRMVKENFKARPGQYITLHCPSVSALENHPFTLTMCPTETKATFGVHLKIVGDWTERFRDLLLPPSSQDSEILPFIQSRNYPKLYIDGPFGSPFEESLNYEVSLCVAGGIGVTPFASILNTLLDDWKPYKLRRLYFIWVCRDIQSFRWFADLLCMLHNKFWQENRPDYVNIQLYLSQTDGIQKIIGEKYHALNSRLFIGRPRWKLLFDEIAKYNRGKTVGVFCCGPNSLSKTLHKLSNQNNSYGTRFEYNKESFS
Experiment [10] concerns the target NADPH oxidase 5 (Homo sapiens) (UniProt Q96PH1). The experiment in a line: NOX5-dependent H2O2 signal modulators, primary screen, NOX inhibitor project, cell-based, HEK293-NOX5, Amplex Red fluorescence (AID 1161). The note with it: HEK293-NOX5, ionomycin, 45 min, higher = more signal.
Experiment [11] is described as follows: A549 cell viability effects, profiling panel, calcein-AM fluorescence, 48 h, basal (AID 1162). Also: test concentration not given here. As to conditions: higher = more signal.
The nature of experiment [12]: adipocyte viability effects, profiling panel, cell-based, 3T3-L1 adipocytes, calcein-AM fluorescence, 48 h, basal (AID 1163). Also: test concentration not given here. As to conditions: 3T3-L1 adipocytes viability, higher = more signal.
The nature of experiment [13]: HepG2 cell viability effects, profiling panel, calcein-AM fluorescence, 48 h, basal (AID 1164). Also: test concentration not given here. The note with it: higher = more signal.
The nature of experiment [14]: MM1S cell viability effects, profiling panel, calcein-AM fluorescence, 48 h, basal (AID 1165).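 Also: viability of MM1S multiple myeloma cells under basal unstimulated conditions; test concentration not given here.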 As to conditions: higher = more signal.
The nature of experiment [15]: basal RPMI8226 viability, no added stimulus, profiling panel, cell-based, calcein-AM fluorescence, 48 h, PK04 Diversity Set (AID 1166).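 Also: cells grown under basal conditions without added stimulus; test concentration not given here.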 As to conditions: RPMI8226 myeloma viability, higher = more signal.
A short description of experiment [16]: basal HepG2 mitochondrial membrane potential changes, profiling panel, cell-based, JC-1 fluorescence, 24 h, 100 nL compound (AID 1167). Also: test concentration not given here. As to conditions: higher = more signal.
Experiment [17] in a line: basal 3T3-L1 adipocyte mitochondrial potential changes, profiling panel, cell-based, JC-1 fluorescence, 3T3-L1 adipocytes, 24 h, 100 nL compound (AID 1168). Also: test concentration not given here. As to conditions: JC-1 mitochondrial fluorescence, higher = more signal, called active from +8 up or from −8 down.
Experiment [18] in a line: basal RPMI8226 mitochondrial membrane potential changes, profiling panel, cell-based, JC-1 fluorescence, 24 h, 100 nL compound (AID 1169). Also: test concentration not given here. As to conditions: RPMI8226 myeloma, JC-1 mitochondrial potential fluorescence, higher = more signal.
The nature of experiment [19]: basal MM1S mitochondrial membrane potential changes, profiling panel, cell-based, JC-1 fluorescence, 24 h, 100 nL compound (AID 1170). Also: test concentration not given here. The note with it: higher = more signal.
A short description of experiment [20]: A549 lung cancer cell viability effects, profiling panel, resazurin fluorescence, 24 h, PK04 Diversity Set (AID 1171). Also: test concentration not given here. As to conditions: higher = more signal, called active from +8 up or from −8 down. (Alamar Blue is a resazurin reagent that responds to reducing activity.)

Molecules are shown by their SMILES. The source made the active and inactive calls.

Chain of NADPH oxidase 5 (Homo sapiens) (Q96PH1 whole entry, looked up): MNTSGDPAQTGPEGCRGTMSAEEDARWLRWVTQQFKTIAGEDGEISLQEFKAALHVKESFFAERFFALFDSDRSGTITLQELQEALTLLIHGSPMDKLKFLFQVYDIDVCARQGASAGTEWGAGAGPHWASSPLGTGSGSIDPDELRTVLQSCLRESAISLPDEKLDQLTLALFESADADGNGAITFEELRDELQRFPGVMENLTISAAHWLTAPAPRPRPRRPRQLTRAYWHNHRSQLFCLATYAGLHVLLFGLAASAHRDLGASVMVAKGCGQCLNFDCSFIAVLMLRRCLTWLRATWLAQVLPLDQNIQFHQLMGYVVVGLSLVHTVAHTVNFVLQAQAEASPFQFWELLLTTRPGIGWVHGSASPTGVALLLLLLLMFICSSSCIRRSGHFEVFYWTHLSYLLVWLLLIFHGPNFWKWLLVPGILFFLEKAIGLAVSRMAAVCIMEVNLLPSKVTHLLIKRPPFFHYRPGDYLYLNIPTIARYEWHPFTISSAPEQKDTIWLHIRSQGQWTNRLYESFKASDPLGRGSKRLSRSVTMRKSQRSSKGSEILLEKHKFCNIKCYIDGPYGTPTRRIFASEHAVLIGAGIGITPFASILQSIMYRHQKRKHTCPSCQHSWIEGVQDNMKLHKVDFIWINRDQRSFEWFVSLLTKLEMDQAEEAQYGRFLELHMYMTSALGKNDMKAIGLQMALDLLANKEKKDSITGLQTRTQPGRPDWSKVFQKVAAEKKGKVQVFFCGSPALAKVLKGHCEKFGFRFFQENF

As to `COCCOC(=O)N1C(=O)[C@@]2(c3ccccc31)[C@H](C(=O)N1CCCCCCC1)[C@H]1C(=O)O[C@H](c3ccccc3)[C@H](c3ccccc3)N1[C@@H]2c1ccc(O)cc1`, the z-score in experiment [1] is 1.51 (inactive); in experiment [3], 0.822 (inactive); in experiment [4], -0.0852 (inactive); in experiment [5], 0.367 (inactive); in experiment [6] it was -0.0764 (inactive); in experiment [7] it was 1.94. For the same molecule, the z-score was -3.28 (inactive) in [8]; -0.538 (inactive) in experiment [9]; -4 in [10]; 0.452 in [11]; 0.688 in experiment [12]; 1.11 in [13]. The z-score is -0.233 in experiment [14]; -1.54 in experiment [15]; -0.229 in [16]; 1.45 (inactive) in experiment [17]; -0.564 in experiment [18]; -0.21 in experiment [19]. In experiment [20], the z-score is 0.17 (inactive). Further, in [2], the composite z-score stood at 3.16.
`COc1ccc(NN2C(C(O)c3ccc(OC)cc3)C=CC3C(=O)N(C4CCCCC4)C(=O)C32)cc1` (stereo not given): the z-score is -0.625 (inactive) in experiment [1]; 9.1 (active) in experiment [3]; 1.69 (inactive) in experiment [4]; 0.722 (inactive) in experiment [5]; 0.63 (inactive) in experiment [6]; -0.613 in experiment [7]. For the same molecule, the z-score is -1.34 (inactive) in [8]; -1.1 (inactive) in [9]; -2.54 in experiment [10]; -0.285 in [11]; -1.29 in [12]; 1.24 in experiment [13]. For the same molecule, the z-score in experiment [14] was 0.764; in experiment [15], -0.512; in experiment [16] it was -0.126; in experiment [17], 0.0238 (inactive); in experiment [18], 0.417; in experiment [19], -1.44. For the same molecule, the z-score in experiment [20] is 0.965 (inactive). This molecule returned a composite z-score in experiment [2] of 0.0768.
Consider `O=C1NC(=O)C2C1C=CC(C(O)c1ccc(F)cc1)N2Nc1ccccn1` (stereo not given), for which the z-score in [1] is -1.99 (inactive); in [3], 1.02 (inactive); in experiment [4] it was 1.23 (inactive); in experiment [5] it was -0.02 (inactive); in [6], 0.753 (inactive); in experiment [7], -0.727. Also, the z-score in experiment [8] is -1.01 (inactive); in experiment [9], -2.92 (inactive); in experiment [10], -2.12; in [11], -1.12; in experiment [12] it was -0.182; in [13] it was 0.417. Further, the z-score in experiment [14] was -0.416; in experiment [15], -0.395; in [16] it was -1.53; in experiment [17], -0.311 (inactive); in experiment [18], 0.734; in experiment [19], 0.247. In addition, in [20], the z-score was -1.11 (inactive). Moreover, the composite z-score in experiment [2] was 0.0378.
Consider `CCCC[C@@H]1C[C@H]1[C@@H](NC(=O)c1ccc(C(F)(F)F)cc1)c1ccc(C(=O)OC)cc1`, for which the z-score in experiment [1] is -0.499 (inactive); in experiment [3], 8.27 (active); in experiment [4], 0.851 (inactive); in experiment [5], 0.512 (inactive); in [6] it was 0.422 (inactive); in [7] it was -0.0327. Moreover, the z-score is -0.628 (inactive) in [8]; 0.497 (inactive) in [9]; 1.03 in [10]; -0.844 in experiment [11]; -0.55 in experiment [12]; -1.33 in [13]. For the same molecule, the z-score in experiment [14] is -1.97; in experiment [15], -1.73; in experiment [16] it was -0.84; in [17] it was 0.282 (inactive); in experiment [18], -0.167; in experiment [19], -1.72. Further, in experiment [20], the z-score is 0.312 (inactive). The same molecule displayed a composite z-score in [2] of 0.375.
Consider `CN1C(=O)[C@]2(CCC(=O)OC(C)(C)C)N=C(c3ccc(OCCCO)cc3)O[C@@H]2c2ccccc21`, for which the z-score is 0.504 (inactive) in experiment [1]; 33.2 (active) in experiment [3]; 29.3 (active) in experiment [4]; 2.63 (inactive) in experiment [5]; 2.68 (inactive) in experiment [6]; -0.0426 in experiment [7]. The z-score in experiment [8] is -2.09 (inactive); in [9], -0.534 (inactive); in [10] it was -1.44; in experiment [11], -0.024; in [12], 0.834; in experiment [13], -0.54. Also, the z-score in experiment [14] is -0.964; in experiment [15], -3.26; in [16] it was 1.29; in experiment [17], 1.41 (inactive); in experiment [18] it was -0.931; in experiment [19] it was 0.129. Further, the z-score in experiment [20] was -0.877 (inactive). The composite z-score in experiment [2] turned out to be 0.448.
